The text below walks through data of PubChem BioAssay (EPA / NIEHS).

SMILES strings stand for the structures. Where “and” joins values, the source holds several entries; their conditions need not be identical. Equal values may be shown once. Results filed as inconclusive are left out. Calls of active or inactive are those of the source. Rule for the calls: active = hit-call score of the fitted dose curve at least 0.9, where 1 is the maximum; inconclusive = response in the unintended direction; inactive = score below 0.9.

Tested on in the first test: not listed separately
As to the kind of experiment: TOX21_p53_BLA_p3_viability: Viability Assessment in the Tox21 HCT-116 p53 Agonism Beta-lactamase Assay, Phase 3 (AID 2283593).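 Note: cells exposed to compound for 16 h before reading.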 The gist of the method: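 HCT-116 cells (4000/well) rested 5 h at 37C, then got DMSO compounds by pin tool (217-fold dilution) for 16 h at 37C, 5% CO2. After the bla read, CellTiter-Glo was added and luminescence read at 30 min, room temperature.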
With `O=S(=O)(O)c1ccc2cc(O)c(S(=O)(=O)O)cc2c1`, the outcome was inactive.
Consider `CNC(=S)N(C)C`, for which the compound was classed as inactive.
The same measure, in the same setting: with `C=C(C)c1cccc(C(C)(C)N=C=O)c1` the entry was “inactive”.
Take `OC1OCCOC1O` (stereo not drawn): the call was inactive.
As for `CC(C)=CCCC(C)C=O` (stereo not drawn), the compound was called inactive.
Same read-out and setting: under `CCCCCCC(O)CO` (stereo not drawn) stands “inactive”.
On the same count and under the same terms, under `C=CCOc1c(Br)cc(Br)cc1Br` stands “inactive”; under `CCOc1ccc(N)c([N+](=O)[O-])c1`, “inactive”.
The same measure, in the same setting: with `COC(=O)/C=C\C(=O)O` the entry was “inactive”; with `CCC(C)OC(=O)c1ccc(O)cc1` (stereo not drawn), “inactive”; with `COC(=O)/C=C/C(C)=C\C=C\C(C)=C\C=C\C=C(C)\C=C\C=C(C)\C=C\C(=O)O`, “inactive”.
On to `Cc1cccc(OCCOc2cccc(C)c2)c1`, for which the result was inactive.
Same read-out and setting: under `CCC(CC)C(=O)O` stands “inactive”; under `Cc1cc(C)c(C)c(O)c1`, “inactive”.

The target in the next test is Cellular tumor antigen p53 (Homo sapiens) (UniProt P04637). Nature of the test: TOX21_p53_BLA_p3_ratio: Tox21 HCT-116 p53 Agonism Beta-lactamase Assay, Ratio, Phase 3 (AID 2283596). The method in brief: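 Cells were seeded at 4000/well, rested 5 h at 37C, then dosed with DMSO compound solutions (217-fold dilution) for 16 h. CCF4-AM substrate was loaded for 2 h at room temperature, and the 460/530 nm emission ratio was fitted for gain of signal versus DMSO.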
Chain of Cellular tumor antigen p53 (Homo sapiens) (P04637 whole entry, looked up): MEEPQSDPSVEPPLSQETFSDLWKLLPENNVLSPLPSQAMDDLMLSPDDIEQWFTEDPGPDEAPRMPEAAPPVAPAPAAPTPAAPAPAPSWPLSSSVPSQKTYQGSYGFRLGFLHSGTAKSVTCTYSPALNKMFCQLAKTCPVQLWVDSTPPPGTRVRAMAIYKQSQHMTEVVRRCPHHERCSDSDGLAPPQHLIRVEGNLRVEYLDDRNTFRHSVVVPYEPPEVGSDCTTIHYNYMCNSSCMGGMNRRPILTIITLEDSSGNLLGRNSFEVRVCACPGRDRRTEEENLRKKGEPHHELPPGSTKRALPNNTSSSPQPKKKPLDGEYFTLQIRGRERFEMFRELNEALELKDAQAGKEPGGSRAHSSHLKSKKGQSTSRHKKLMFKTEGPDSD
By AC50 is commonly meant the midpoint of the concentration-response curve, whichever way the signal moves. In the case of `SCCc1cnccn1`, the AC50 was 21.6 µM (active).
For the compound `CNC(=S)N(C)C`, the result was inactive.
Same read-out and setting: with `CCCCCCCCCCOC(C)=O` the entry was “inactive”; with `OC1OCCOC1O` (stereo not drawn), “inactive”; with `CC(=O)OCCC1CCCCC1`, “inactive”.
Turning to `O=Cc1ccc(CO)o1`, the result was inactive.
Take `COc1ccc([C@@H]2CC(=O)c3c(O)cc(O[C@@H]4O[C@H](CO[C@@H]5O[C@@H](C)[C@H](O)[C@@H](O)[C@H]5O)[C@@H](O)[C@H](O)[C@H]4O)cc3O2)cc1OC`: the outcome was inactive.
In the case of `C=CCOc1c(Br)cc(Br)cc1Br`, the outcome was inactive.
As to `CC(CC=O)c1ccccc1` (stereo not drawn), the outcome was inactive.
Still for that read-out and setting: with `CCC(C)OC(=O)c1ccc(O)cc1` (stereo not drawn) the entry was “inactive”; with `CC(=O)OCC(C)OC(C)=O` (stereo not drawn), “inactive”; with `O=C(O)CCCCCCCCCC(=O)O`, “inactive”.
For `CC1=Nc2ccc3ccccc3c2C1(C)C`, the outcome was inactive.
In the case of `COC(=O)/C=C/C(C)=C\C=C\C(C)=C\C=C\C=C(C)\C=C\C=C(C)\C=C\C(=O)O`, the outcome was inactive.
As to `O=C(c1ccccc1)c1ccc(O)c(O)c1O`, the result was inactive.
On the same count and under the same terms, under `Cc1cccc(OCCOc2cccc(C)c2)c1` stands “inactive”.
`NC(=O)NNC(N)=O`: the result was inactive.
Same read-out and setting: with `C=CC(=O)OCCC(=O)O` the entry was “inactive”; with `NCCCN1CCN(CCCN)CC1`, “inactive”.

Tested on in another test: not listed separately
As to the kind of experiment: TOX21_p53_BLA_p4_viability: Viability Assessment in the Tox21 HCT-116 p53 Agonism Beta-lactamase Assay, Phase 4 (AID 2283597).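 Note: hits lower the luminescence signal meaning cytotoxicity.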 The method in brief: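 ATP content by CellTiter-Glo luminescence, 30 min RT, read after the beta-lactamase ratio step. Cells: HCT116, 4000/well, compound added after 5 h, exposure 16 h at 37C. Signal loss = reduced viability.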
As for `CCCCCCOC(=O)C(C)CC` (stereo not drawn), the compound was classed as inactive.
On the same count and under the same terms, under `O=S(=O)(O)c1ccc2cc(O)c(S(=O)(=O)O)cc2c1` stands “inactive”; under `SCCc1cnccn1`, “inactive”.
As to `C=C1[C@H]2CC[C@@H]3[C@H]2C(C)(C)CCC[C@]13C`, the result was inactive.
`CNC(=S)N(C)C`: the call was inactive.
On to `OC1OCCOC1O` (stereo not drawn), for which the compound was called inactive.
Same read-out and setting: under `c1ccc2c(c1)ccc1cc3c(ccc4ccccc43)cc12` stands “inactive”.
Still for that read-out and setting: with `CC(C)=CCCC(C)C=O` (stereo not drawn) the entry was “inactive”; with `CC(=O)OCCC1CCCCC1`, “inactive”; with `CCCCCCC(O)CO` (stereo not drawn), “inactive”.
On the same count and under the same terms, under `O=Cc1ccc(CO)o1` stands “inactive”.
For the compound `COc1ccc([C@@H]2CC(=O)c3c(O)cc(O[C@@H]4O[C@H](CO[C@@H]5O[C@@H](C)[C@H](O)[C@@H](O)[C@H]5O)[C@@H](O)[C@H](O)[C@H]4O)cc3O2)cc1OC`, the compound was classed as inactive.
The same measure, in the same setting: with `CC(CC=O)c1ccccc1` (stereo not drawn) the entry was “inactive”.
`O=C1CCCC(=O)O1`: the call was inactive.
As to `O=C(Nc1cccc(C(F)(F)F)c1)c1cc(Br)cc(Br)c1O`, the AC50 is 1.82 µM (active) and 1.7 µM (active).
On to `O=C(O)c1cc(Cl)cc([N+](=O)[O-])c1Cl`, for which the call was inactive.
Turning to `CCCOC(=O)CCCCC(=O)OCCC`, the compound was classed as inactive.
Consider `COC(=O)/C=C/C(C)=C\C=C\C(C)=C\C=C\C=C(C)\C=C\C=C(C)\C=C\C(=O)O`, for which the outcome was inactive.
The same measure, in the same setting: under `O=C1CC2CC1C1CCCC21` (stereo not drawn) stands “inactive”; under `O=C(O)Cc1c(Cl)ccc(Cl)c1Cl`, “inactive”.
For the compound `Cc1cc(C)c(C)c(O)c1`, the outcome was inactive.
Still for that read-out and setting: with `NC(=O)NNC(N)=O` the entry was “inactive”.
Still for that read-out and setting: under `NCCCN1CCN(CCCN)CC1` stands “inactive”.

A further test addresses Cellular tumor antigen p53 (Homo sapiens) (UniProt P04637). As to the kind of experiment: TOX21_p53_BLA_p5_ratio: Tox21 HCT-116 p53 Agonism Beta-lactamase Assay, Ratio, Phase 5 (AID 2283599). The method in brief: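 HCT-116 cells carrying a p53-inducible beta-lactamase reporter were seeded at 4000 cells/well and dosed after 5 h with compound in DMSO (217-fold dilution). After 16 h at 37C, CCF4-AM substrate was added for 2 h, and the 460/530 nm emission ratio was scored as gain-of-signal versus DMSO.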
For `CC(C)CCCCCOC(=O)CCS`, the outcome was inactive.
On to `O=S(=O)(O)c1ccc2cc(O)c(S(=O)(=O)O)cc2c1`, for which the result was inactive.
Regarding `SCCc1cnccn1`, the AC50 is 35.7 µM (active).
On to `CNC(=S)N(C)C`, for which the result was inactive.
Still for that read-out and setting: with `C=C(C)c1cccc(C(C)(C)N=C=O)c1` the entry was “inactive”.
On the same count and under the same terms, with `OC1OCCOC1O` (stereo not drawn) the entry was “inactive”; with `c1ccc2c(c1)ccc1cc3c(ccc4ccccc43)cc12`, “inactive”.
For `CC(C)=CCCC(C)C=O` (stereo not drawn), the outcome was inactive.
As to `CCCCCCC(O)CO` (stereo not drawn), the result was inactive.
On the same count and under the same terms, under `O=Cc1ccc(CO)o1` stands “inactive”; under `COc1ccc([C@@H]2CC(=O)c3c(O)cc(O[C@@H]4O[C@H](CO[C@@H]5O[C@@H](C)[C@H](O)[C@@H](O)[C@H]5O)[C@@H](O)[C@H](O)[C@H]4O)cc3O2)cc1OC`, “inactive”.
On the same count and under the same terms, under `C=CCOc1c(Br)cc(Br)cc1Br` stands “inactive”; under `CCOc1ccc(N)c([N+](=O)[O-])c1`, “inactive”.
On the same count and under the same terms, under `COC(=O)/C=C\C(=O)O` stands “inactive”; under `CCC(C)OC(=O)c1ccc(O)cc1` (stereo not drawn), “inactive”.
As to `O=C1CCCC(=O)O1`, the result was inactive.
Same read-out and setting: under `CC(=O)OCC(C)OC(C)=O` (stereo not drawn) stands “inactive”; under `O=C(O)CCCCCCCCCC(=O)O`, “inactive”.
For the compound `CC1=Nc2ccc3ccccc3c2C1(C)C`, the result was inactive.
In the case of `O=C(Nc1cccc(C(F)(F)F)c1)c1cc(Br)cc(Br)c1O`, the AC50 is 1.07 µM (active) and 7.71 µM (active).
On to `COC(=O)/C=C/C(C)=C\C=C\C(C)=C\C=C\C=C(C)\C=C\C=C(C)\C=C\C(=O)O`, for which the result was inactive.
For the compound `O=C1CC2CC1C1CCCC21` (stereo not drawn), the outcome was inactive.
The same measure, in the same setting: under `O=C(c1ccccc1)c1ccc(O)c(O)c1O` stands “inactive”.
`Cc1cccc(OCCOc2cccc(C)c2)c1`: the result was inactive.
Regarding `Cc1cc(C)c(C)c(O)c1`, the result was inactive.
In the case of `NC(=O)NNC(N)=O`, the outcome was inactive.
Same read-out and setting: with `NCCCN1CCN(CCCN)CC1` the entry was “inactive”.
